Source: PubChem BioAssay (EPA / NIEHS)
Results filed as inconclusive are left out. The source made the active and inactive calls. Rule for the calls: active = hit-call score of the fitted dose curve at least 0.9, where 1 is the maximum; inconclusive = response in the unintended direction; inactive = score below 0.9.

Experiments:
[1] = molecular target: AR (gene 367) (UniProt P10275); assay: ACEA_AR_antagonist_80hr: ACEA Biosciences xCELLigence Real-Time Cell Analysis on Androgen Receptor Antagonism for Proliferation (AID 2283787);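 note: 22Rv1 human prostate cancer cells with growth followed by electrical impedance; hits lower the impedance growth signal relative to DMSO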
AR (gene 367), sequence (P10275 whole entry, looked up): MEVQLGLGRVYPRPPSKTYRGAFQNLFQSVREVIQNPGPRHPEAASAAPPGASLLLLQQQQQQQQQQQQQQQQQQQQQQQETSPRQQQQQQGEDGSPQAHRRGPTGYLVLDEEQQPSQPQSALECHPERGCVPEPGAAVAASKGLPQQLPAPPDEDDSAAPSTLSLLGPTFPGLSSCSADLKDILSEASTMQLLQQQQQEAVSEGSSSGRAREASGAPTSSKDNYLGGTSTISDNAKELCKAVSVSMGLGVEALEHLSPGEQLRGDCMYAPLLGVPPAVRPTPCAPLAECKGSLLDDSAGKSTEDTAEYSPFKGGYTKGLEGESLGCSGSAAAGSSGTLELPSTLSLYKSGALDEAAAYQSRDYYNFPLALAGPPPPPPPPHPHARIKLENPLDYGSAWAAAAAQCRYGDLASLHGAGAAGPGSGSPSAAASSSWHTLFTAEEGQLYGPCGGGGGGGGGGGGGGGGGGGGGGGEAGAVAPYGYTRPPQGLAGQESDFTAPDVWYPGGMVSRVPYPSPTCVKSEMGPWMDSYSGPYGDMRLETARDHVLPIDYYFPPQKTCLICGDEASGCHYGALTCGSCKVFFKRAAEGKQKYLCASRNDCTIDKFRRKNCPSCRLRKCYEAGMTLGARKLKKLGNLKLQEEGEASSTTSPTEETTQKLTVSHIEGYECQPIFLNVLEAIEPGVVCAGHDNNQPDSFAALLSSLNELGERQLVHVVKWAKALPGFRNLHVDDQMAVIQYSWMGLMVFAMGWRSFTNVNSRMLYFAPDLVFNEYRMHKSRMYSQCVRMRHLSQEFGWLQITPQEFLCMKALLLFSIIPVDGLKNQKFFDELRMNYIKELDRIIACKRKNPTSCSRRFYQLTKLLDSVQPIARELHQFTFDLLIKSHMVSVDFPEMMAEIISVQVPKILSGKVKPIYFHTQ
Outline: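 Growth-kinetic antagonist readout in 22Rv1 cells, taken 80 h after continuous compound exposure. Activity fitted as signal loss relative to DMSO negative control.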

[2] = ATG_M_06_XSP1: Attagene TRANS-FACTORIAL Multi-Species (XSP1) HepG2 Assay for M06 Transcription Factor (Internal Marker) (AID 2283790)
Outline: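 Transfected HepG2 multi-reporter system treated 24 h in the presence of 3 nM 6-alpha-fluorotestosterone. The M06 internal marker transcript was quantified by RT-PCR with capillary electrophoresis as a background control, and gain of signal was scored versus DMSO.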

[3] = molecular target: Peroxisome proliferator-activated receptor gamma (Homo sapiens) (UniProt P37231); assay: ATG_hPPARg_XSP1: Attagene TRANS-FACTORIAL Multi-Species (XSP1) HepG2 Assay for human Peroxisome Proliferator-activated Receptor gamma (PPARg) (AID 2283800)
Peroxisome proliferator-activated receptor gamma (Homo sapiens), sequence (P37231 whole entry, looked up, the tested form may be a part): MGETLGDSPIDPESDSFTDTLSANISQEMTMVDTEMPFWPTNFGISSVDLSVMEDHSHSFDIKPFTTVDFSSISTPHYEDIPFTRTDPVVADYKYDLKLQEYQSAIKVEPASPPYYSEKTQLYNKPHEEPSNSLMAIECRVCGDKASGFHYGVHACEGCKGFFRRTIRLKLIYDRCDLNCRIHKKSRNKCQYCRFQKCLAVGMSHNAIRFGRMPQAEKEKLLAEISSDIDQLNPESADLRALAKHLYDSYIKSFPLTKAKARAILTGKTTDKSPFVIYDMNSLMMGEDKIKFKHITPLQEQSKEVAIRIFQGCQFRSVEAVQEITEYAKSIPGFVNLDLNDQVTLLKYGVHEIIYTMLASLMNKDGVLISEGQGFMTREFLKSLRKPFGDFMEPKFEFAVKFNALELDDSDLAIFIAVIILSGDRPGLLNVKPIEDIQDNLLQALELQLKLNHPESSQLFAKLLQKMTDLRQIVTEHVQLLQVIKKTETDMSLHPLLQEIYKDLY
Outline: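 HepG2 cells transiently transfected with GAL4-UAS reporter units carrying chimeric NR-Gal4 proteins; 3 nM 6-alpha-fluorotestosterone present. After 24 h dosing, reporter mRNA quantified by RT-PCR and capillary electrophoresis; gain of signal relative to DMSO.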

[4] = molecular target: mouse Peroxisome Proliferator-activated Receptor gamma (PPARg), Pparg (gene 19016) (UniProt P37238); assay: ATG_mPPARg_XSP1: Attagene TRANS-FACTORIAL Multi-Species (XSP1) HepG2 Assay for mouse Peroxisome Proliferator-activated Receptor gamma (PPARg) (AID 2283802)
mouse Peroxisome Proliferator-activated Receptor gamma (PPARg), Pparg (gene 19016), sequence (P37238 whole entry, looked up, the tested form may be a part): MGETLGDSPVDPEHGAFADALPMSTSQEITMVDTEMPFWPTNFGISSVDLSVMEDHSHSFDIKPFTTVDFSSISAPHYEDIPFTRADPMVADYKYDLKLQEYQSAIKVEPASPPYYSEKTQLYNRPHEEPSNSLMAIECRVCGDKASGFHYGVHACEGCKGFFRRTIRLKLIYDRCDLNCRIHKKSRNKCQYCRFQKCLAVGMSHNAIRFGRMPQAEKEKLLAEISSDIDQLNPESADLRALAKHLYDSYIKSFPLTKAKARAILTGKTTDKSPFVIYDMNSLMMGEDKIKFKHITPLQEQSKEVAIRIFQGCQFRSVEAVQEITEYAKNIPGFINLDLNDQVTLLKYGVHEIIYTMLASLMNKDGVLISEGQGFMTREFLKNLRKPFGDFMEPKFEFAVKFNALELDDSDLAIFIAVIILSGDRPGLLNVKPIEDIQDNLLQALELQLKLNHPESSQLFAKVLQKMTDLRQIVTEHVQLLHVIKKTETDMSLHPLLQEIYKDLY
Outline: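 HepG2 cells transiently transfected with GAL4-UAS reporter units driven by mouse PPARg–GAL4 chimera; 3 nM 6-alpha-fluorotestosterone present. After 24 h dosing, reporter mRNA quantified by RT-PCR, fluorescent labelling and capillary electrophoresis; gain of signal versus DMSO.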

[5] = molecular target: frog Thyroid hormone Receptor alpha (TRa), thra-a (gene 397942) (UniProt P15204); assay: ATG_frTRa_XSP1: Attagene TRANS-FACTORIAL Multi-Species (XSP1) HepG2 Assay for frog Thyroid hormone Receptor alpha (TRa) (AID 2283804)
frog Thyroid hormone Receptor alpha (TRa), thra-a (gene 397942), sequence (P15204 whole entry, looked up, the tested form may be a part): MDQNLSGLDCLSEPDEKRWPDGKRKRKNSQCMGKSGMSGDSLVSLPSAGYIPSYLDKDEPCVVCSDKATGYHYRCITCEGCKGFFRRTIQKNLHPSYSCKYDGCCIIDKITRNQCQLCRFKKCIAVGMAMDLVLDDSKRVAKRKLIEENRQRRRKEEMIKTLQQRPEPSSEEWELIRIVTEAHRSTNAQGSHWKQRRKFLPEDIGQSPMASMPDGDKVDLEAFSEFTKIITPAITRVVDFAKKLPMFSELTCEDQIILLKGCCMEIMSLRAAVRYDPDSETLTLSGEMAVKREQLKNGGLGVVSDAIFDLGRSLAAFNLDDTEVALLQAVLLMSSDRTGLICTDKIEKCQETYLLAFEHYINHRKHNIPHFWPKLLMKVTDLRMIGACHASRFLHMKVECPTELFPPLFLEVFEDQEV
Outline: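 HepG2 cells transiently transfected with frog TRa-GAL4 chimeric reporter units, dosed 24 hr with 3 nM 6-alpha-fluorotestosterone present; reporter mRNA quantified by RT-PCR, fluorescent labelling and capillary electrophoresis, gain of signal versus DMSO.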

[6] = molecular target: human Thyroid hormone Receptor alpha (TRa), THRA (gene 7067) (UniProt P10827); assay: ATG_hTRa_XSP1: Attagene TRANS-FACTORIAL Multi-Species (XSP1) HepG2 Assay for human Thyroid hormone Receptor alpha (TRa) (AID 2283805)
Outline: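 HepG2 cells transiently transfected with GAL4-UAS reporter units expressing chimeric NR-Gal4 proteins, dosed 24 hours with 3 nM 6-alpha-fluorotestosterone present. Reporter mRNA measured by RT-PCR and capillary electrophoresis; gain of signal fitted versus DMSO.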

[7] = test system: turtle Thyroid Hormone Receptor, alpha (TRa), gene 101949057; assay: ATG_trTRa_XSP1: Attagene TRANS-FACTORIAL Multi-Species (XSP1) HepG2 Assay for turtle Thyroid Hormone Receptor, alpha (TRa) (AID 2283806)
Outline: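 HepG2 cells transiently transfected with GAL4-UAS reporter units and chimeric receptor-Gal4 constructs, with 3 nM 6-alpha-fluorotestosterone present. Reporter mRNA was quantified 24 h after dosing by RT-PCR, 6-FAM labelling and capillary electrophoresis; gain of signal versus DMSO.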

[8] = molecular target: zebrafish Thyroid Hormone Receptor alpha (TRa), thraa (gene 30670) (UniProt Q98867); assay: ATG_zfTRa_XSP1: Attagene TRANS-FACTORIAL Multi-Species (XSP1) HepG2 Assay for zebrafish Thyroid Hormone Receptor alpha (TRa) (AID 2283807)
zebrafish Thyroid Hormone Receptor alpha (TRa), thraa (gene 30670), sequence (Q98867 whole entry, looked up, the tested form may be a part): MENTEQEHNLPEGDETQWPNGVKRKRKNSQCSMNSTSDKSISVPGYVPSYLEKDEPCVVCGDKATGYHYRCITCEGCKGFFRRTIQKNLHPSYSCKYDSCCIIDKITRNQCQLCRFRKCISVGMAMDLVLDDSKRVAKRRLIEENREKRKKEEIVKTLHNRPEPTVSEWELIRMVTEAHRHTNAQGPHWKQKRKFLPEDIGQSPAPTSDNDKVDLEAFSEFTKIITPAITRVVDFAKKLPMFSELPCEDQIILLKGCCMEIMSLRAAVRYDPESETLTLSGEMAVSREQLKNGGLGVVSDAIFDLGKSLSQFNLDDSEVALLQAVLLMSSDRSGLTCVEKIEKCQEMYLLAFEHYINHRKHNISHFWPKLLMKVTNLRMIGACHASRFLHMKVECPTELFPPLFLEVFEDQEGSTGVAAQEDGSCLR
Outline: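 HepG2 cells transiently transfected with GAL4-UAS reporter units including a zebrafish TRa–Gal4 chimera, dosed 24 h with 3 nM 6-alpha-fluorotestosterone present. Reporter mRNA quantified by RT-PCR and capillary electrophoresis; gain versus DMSO.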

[9] = ATG_XTT_Cytotoxicity_XSP1: Cytotoxicity Assessment in the Attagene TRANS-FACTORIAL Multi-Species (XSP1) HepG2 Assay (AID 2283810)
Outline: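 XTT viability readout taken at 24 hours post-dosing in HepG2 liver cells co-treated with 3 nM 6-alpha-fluorotestosterone. Signal loss relative to DMSO controls reflects cytotoxicity.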

[10] = molecular target: GAL4 Transcription Factor (Internal Marker), GAL4 (gene 855828) (UniProt P04386); assay: ATG_GAL4_XSP2: Attagene TRANS-FACTORIAL Multi-Species (XSP2) HepG2 Assay for GAL4 Transcription Factor (Internal Marker) (AID 2283814);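 note: GAL4 reporter mRNA background control in MRTU transfected cells not a receptor target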
GAL4 Transcription Factor (Internal Marker), GAL4 (gene 855828), sequence (P04386 whole entry, looked up, the tested form may be a part): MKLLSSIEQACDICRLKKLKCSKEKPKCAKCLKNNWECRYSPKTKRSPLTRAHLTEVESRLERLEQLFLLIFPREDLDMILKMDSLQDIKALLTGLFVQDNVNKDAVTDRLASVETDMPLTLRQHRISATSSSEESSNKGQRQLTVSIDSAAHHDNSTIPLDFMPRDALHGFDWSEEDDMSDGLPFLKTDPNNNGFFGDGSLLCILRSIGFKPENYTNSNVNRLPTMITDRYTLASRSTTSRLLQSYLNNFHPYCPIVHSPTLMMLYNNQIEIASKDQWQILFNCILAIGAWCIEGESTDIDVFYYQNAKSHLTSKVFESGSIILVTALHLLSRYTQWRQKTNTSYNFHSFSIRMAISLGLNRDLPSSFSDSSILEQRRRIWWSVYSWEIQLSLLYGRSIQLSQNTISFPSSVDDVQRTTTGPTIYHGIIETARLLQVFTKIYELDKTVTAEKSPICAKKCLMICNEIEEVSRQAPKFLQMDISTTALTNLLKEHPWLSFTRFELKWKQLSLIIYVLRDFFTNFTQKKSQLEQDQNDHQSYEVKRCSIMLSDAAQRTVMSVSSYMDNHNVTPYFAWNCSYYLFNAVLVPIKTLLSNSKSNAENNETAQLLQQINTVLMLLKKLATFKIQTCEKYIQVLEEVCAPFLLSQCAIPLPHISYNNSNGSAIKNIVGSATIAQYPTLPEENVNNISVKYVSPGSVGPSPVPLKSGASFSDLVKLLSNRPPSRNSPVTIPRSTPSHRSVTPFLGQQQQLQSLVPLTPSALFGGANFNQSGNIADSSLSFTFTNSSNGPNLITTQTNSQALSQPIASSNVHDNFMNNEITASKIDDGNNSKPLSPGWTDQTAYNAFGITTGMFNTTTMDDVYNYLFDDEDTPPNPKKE
Outline: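 HepG2 cells transiently transfected with GAL4-UAS reporter units, stimulated with 3 nM 6-alpha-fluorotestosterone plus 1.5 nM norgestrel, dosed 24 h. Reporter mRNA by RT-PCR/capillary electrophoresis; gain-of-signal fit versus DMSO, background control.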

[11] = test system: turtle Androgen Receptor (AR), gene 101947425; assay: ATG_trAR_XSP1: Attagene TRANS-FACTORIAL Multi-Species (XSP1) HepG2 Assay for turtle Androgen Receptor (AR) (AID 2283786)
Outline: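 HepG2 cells transiently transfected with a turtle AR–GAL4 chimera and GAL4-UAS reporter, co-treated with 3 nM 6-alpha-fluorotestosterone for partial stimulation. Reporter mRNA is quantified at 24 h by RT-PCR and capillary electrophoresis, gain-of-signal versus DMSO.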

[12] = molecular target: Estrogen receptor beta (Homo sapiens) (UniProt Q92731); assay: ATG_hERb_XSP1: Attagene TRANS-FACTORIAL Multi-Species (XSP1) HepG2 Assay for human Estrogen Receptor (ESR2) (AID 2283788)
Estrogen receptor beta (Homo sapiens), sequence (Q92731 whole entry, looked up, the tested form may be a part): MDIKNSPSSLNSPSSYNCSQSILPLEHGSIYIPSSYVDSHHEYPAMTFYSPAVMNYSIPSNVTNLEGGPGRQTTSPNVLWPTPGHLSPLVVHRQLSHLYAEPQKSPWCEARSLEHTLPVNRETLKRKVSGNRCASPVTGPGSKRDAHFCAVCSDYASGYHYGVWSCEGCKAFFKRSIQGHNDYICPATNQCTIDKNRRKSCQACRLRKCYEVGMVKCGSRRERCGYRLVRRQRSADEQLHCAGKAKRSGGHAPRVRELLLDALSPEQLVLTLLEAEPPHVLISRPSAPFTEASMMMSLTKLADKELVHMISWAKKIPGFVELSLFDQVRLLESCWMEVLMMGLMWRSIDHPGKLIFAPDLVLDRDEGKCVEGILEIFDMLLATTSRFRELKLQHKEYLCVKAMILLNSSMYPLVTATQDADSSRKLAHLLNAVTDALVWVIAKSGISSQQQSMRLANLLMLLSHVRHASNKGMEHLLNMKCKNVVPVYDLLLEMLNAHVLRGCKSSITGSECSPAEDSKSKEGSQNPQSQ
Outline: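 Measured endpoint is transcriptional gain of signal from a GAL4-UAS reporter controlled by chimeric ERβ in HepG2 liver cells. Exposure lasts 24 h alongside 3 nM 6-alpha-fluorotestosterone, with DMSO as negative control.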

[13] = ATG_M_06_XSP2: Attagene TRANS-FACTORIAL Multi-Species (XSP2) HepG2 Assay for M06 Transcription Factor (Internal Marker) (AID 2283811);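 note: hits are increases in signal above the DMSO baseline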
Outline: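 HepG2, multiplexed reporter transfection; 24 h dosing; AR stimulated with 3 nM 6-alpha-fluorotestosterone + 1.5 nM norgestrel; RNA → RT-PCR → 6-FAM primer extension → HpaI → CE. Positive direction vs DMSO.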

[14] = test system: turtle Estrogen Receptor (ERa), gene 101933533; assay: ATG_trERa_XSP2: Attagene TRANS-FACTORIAL Multi-Species (XSP2) HepG2 Assay for turtle Estrogen Receptor (ERa) (AID 2283812);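 note: human HepG2 liver cells transiently expressing turtle ERa-Gal4 chimeric receptor; actives raise reporter signal above DMSO so AC50 reflects agonist activity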
Outline: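 HepG2 cells transiently transfected with GAL4-UAS reporter units expressing turtle ERa-Gal4 chimera. Reporter mRNA measured after 24 h dosing by RT-PCR, fluorescent labelling and capillary electrophoresis; gain of signal fitted versus DMSO.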

[15] = molecular target: Estrogen receptor beta (Homo sapiens) (UniProt Q92731); assay: ATG_hERb_XSP2: Attagene TRANS-FACTORIAL Multi-Species (XSP2) HepG2 Assay for human Estrogen Receptor (ERb) (AID 2283813);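 note: actives raise reporter mRNA above DMSO so AC50 reflects agonist induction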
Outline: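 HepG2 cells transiently transfected with GAL4-UAS reporter units and chimeric human ERb-Gal4, 24 h exposure. Reporter mRNA quantified by RT-PCR with FAM labelling, HpaI digestion and capillary electrophoresis; gain of signal versus DMSO.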

[16] = molecular target: GAL4 Transcription Factor (Internal Marker), GAL4 (gene 855828) (UniProt P04386); assay: ATG_GAL4_XSP1: Attagene TRANS-FACTORIAL Multi-Species (XSP1) HepG2 Assay for GAL4 Transcription Factor (Internal Marker) (AID 2283789)
Outline: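 HepG2 cells transiently transfected with multiplexed GAL4-UAS reporter units were exposed for 24 h with 3 nM 6-alpha-fluorotestosterone present. Reporter mRNA was quantified by RT-PCR, FAM labelling, HpaI digestion and capillary electrophoresis; background-control readout, gain-of-signal versus DMSO.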

[17] = ATG_M_19_XSP1: Attagene TRANS-FACTORIAL Multi-Species (XSP1) HepG2 Assay for M19 Transcription Factor (Internal Marker) (AID 2283798)
Outline: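 HepG2 cells transiently transfected with multiplexed GAL4-UAS reporter units, dosed 24 h with 3 nM 6-alpha-fluorotestosterone present for partial AR stimulation. Reporter mRNA measured by RT-PCR with capillary electrophoresis; gain-of-signal fitted relative to DMSO.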

[18] = ATG_M_32_XSP1: Attagene TRANS-FACTORIAL Multi-Species (XSP1) HepG2 Assay for M32 Transcription Factor (Internal Marker) (AID 2283799)
Outline: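 HepG2 cells transiently transfected with multi-species TRANS reporter units, dosed 24 h with 3 nM 6-alpha-fluorotestosterone present. Internal-marker reporter mRNA quantified by RT-PCR and capillary electrophoresis; positive-direction fit versus DMSO.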

[19] = molecular target: human Thyroid hormone Receptor beta (TRb), THRB (gene 7068) (UniProt P10828); assay: ATG_hTRb_XSP1: Attagene TRANS-FACTORIAL Multi-Species (XSP1) HepG2 Assay for human Thyroid hormone Receptor beta (TRb) (AID 2283808)
human Thyroid hormone Receptor beta (TRb), THRB (gene 7068), sequence (P10828 whole entry, looked up, the tested form may be a part): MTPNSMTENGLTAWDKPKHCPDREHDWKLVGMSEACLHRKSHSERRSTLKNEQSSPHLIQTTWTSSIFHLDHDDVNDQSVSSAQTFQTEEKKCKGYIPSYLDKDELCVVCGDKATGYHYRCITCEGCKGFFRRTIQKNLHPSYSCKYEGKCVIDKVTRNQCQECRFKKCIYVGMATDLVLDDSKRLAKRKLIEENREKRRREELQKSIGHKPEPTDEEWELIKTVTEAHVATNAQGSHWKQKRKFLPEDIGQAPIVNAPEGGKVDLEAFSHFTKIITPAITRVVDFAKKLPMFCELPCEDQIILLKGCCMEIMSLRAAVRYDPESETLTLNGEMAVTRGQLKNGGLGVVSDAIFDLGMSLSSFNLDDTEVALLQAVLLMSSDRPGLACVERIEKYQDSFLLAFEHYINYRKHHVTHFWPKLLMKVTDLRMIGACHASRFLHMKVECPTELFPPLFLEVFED
Outline: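 HepG2 cells transiently transfected with reporter units driving GAL4-UAS reporters for chimeric NR-Gal4 proteins; 24 h chemical exposure with 3 nM 6-alpha-fluorotestosterone present. Reporter mRNA quantified by RT-PCR and capillary electrophoresis, gain of signal versus DMSO.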

Measured: AC50

CC1=C(C(=O)Nc2ccccc2)SCCO1
inactive: [1]

CON(C)C(=O)Nc1ccc(Cl)c(Cl)c1
active: [3] 100 µM | [4] 100 µM
inactive: [2] | [5] | [6] | [7] | [8] | [9] | [10]

CC(C)(C)c1ccc(CSc2cnn(C(C)(C)C)c(=O)c2Cl)cc1
active: [3] 0.387 µM | [4] 0.585 µM | [5] 0.148 µM
not listed: [1] | [6] | [16] | [17] | [18] | [19]
inactive: all other assays above

CCCCOC(=O)c1ccccc1C(=O)OCCCC
inactive: [16] | [17] | [18] | [7] | [8] | [19] | [9] | [15] | [10]
active: [3] 27.5 µM | [4] 27.9 µM | [14] 42.3 µM

N#Cc1nn(-c2c(Cl)cc(C(F)(F)F)cc2Cl)c(N)c1S(=O)C(F)(F)F (stereo not given)
active: [1] 58 µM

OC(c1ccc(Cl)cc1)(c1cncnc1)c1ccccc1Cl (stereo not given)
active: [12] 1.98 µM | [14] 1.49 µM | [15] 25.4 µM
inactive: [3] | [4] | [8] | [9] | [13] | [10]
